Source: PubChem (several laboratories)
tim10-1 inh: inhibits growth of tim10-1 mutant yeast | 330,000 compounds, 2.2% hits | inhibition, % at 20 µM | S. cerevisiae tim10-1 ts strain growth, BacTiter-Glo, 24 h;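 active = inhibition of at least 40%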;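 also: mutant grown at 25 °C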
SKKanGAS inh: SKKanGAS growth inhibition; S. pyogenes SKKanGAS, kanamycin growth, BacTiter-Glo, 6 h; inhibition, % at 7.5 µM; 300,000 compounds, 1.3% hits; AID 1662;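 active = mean replicate score, as percent of positive control median, at least 50; inconclusive = mean below 50 but one replicate at or above 50; inactive = mean and every replicate below 50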;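 also: strain carries kanamycin resistance gene driven by streptokinase promoter and grows in 40 µg/ml kanamycin; loss of luminescence reflects streptokinase promoter inhibition or plain growth inhibition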
tim23-1 inh: tim23-1 yeast growth inhibition | S. cerevisiae tim23-1 growth, BacTiter-Glo luminescence, 24 h | inhibition, % at 20 µM | 330,000 compounds, 1.3% hits | AID 463212;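 active = growth inhibition of the mutant yeast at or above 50%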;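 also: temperature-sensitive mutant grown at 25 °C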
NALP3 yeast inh: inhibitors of NALP3 inflammasome in yeast. Yeast reconstituted NLRP3/ASC/caspase-1, beta-gal luminescence, 24 h. AID 2825. 330,000 compounds, 0.39% hits. inhibition, % at 10 µM;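 active = inhibition of 50% or more; inactive = inhibition below 50%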
TIM10 inh: inhibits growth of TIM10 yeast strain | S. cerevisiae TIM10 strain growth, BacTiter-Glo luminescence, 24 h | inhibition, % at 10 µM | 330,000 compounds, 1.4% hits;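 active = inhibition of 40% or more at the single tested concentration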;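 also: wild-type TIM10 isogenic control strain grown at permissive 25 °C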
Hits are given with their value; - = inactive; ? = inconclusive; . = no result given. An excerpt weighted towards active compounds, which were near 4.6% of everything screened.

SMILES	tim10-1 inh	SKKanGAS inh	tim23-1 inh	NALP3 yeast inh	TIM10 inh
CCn1c(-c2ccccc2)c[nH]c1=S	-	72.5	-	-	-
Cc1ccc(C(=O)NCC(=O)NCC(=O)OCc2ccc(F)cc2)cc1	-	-	-	-	-
COc1cc(CNC(=O)c2cc3ccccc3oc2=O)cc(OC)c1OC	-	-	-	-	-
CCOC(=O)C1=C(CN2CCN(C(=O)c3ccco3)CC2)NC(=O)NC1c1ccc(C)cc1 (configuration not stated)	-	-	-	-	-
Cn1c(-c2ccc(F)cc2)cnc1NCc1cc2c(cc1[N+](=O)[O-])OCO2	-	-	-	-	-
Cc1[nH]n(-c2cccc3ccccc23)c(=O)c1/C=N/NC(=O)c1cccc([N+](=O)[O-])c1	-	53	-	-	-
CC(=O)O[C@H]1CC(=O)OC(C)(C)C2CC(=O)[C@]3(C)C(CC[C@@](C)([C@@H](O[C@@H]4O[C@H](CO)[C@@H](O)[C@H](O)[C@H]4O)c4ccoc4)[C@@]34O[C@@H]4C(=O)O)[C@]21C (some centres not stated)	-	.	-	-	-
Cc1cc(C)cc(NS(=O)(=O)c2ccc(NC(=S)NC(=O)c3cccs3)cc2)c1	-	77	-	-	-
Cc1cc(C)n(S(=O)(=O)c2cc(C(=O)O)c(Cl)cc2Cl)n1	-	-	-	-	-
CCOc1ccc(CCNC(=O)COC(=O)c2cccc(S(=O)(=O)N3CCCC3)c2)cc1OCC	-	-	-	-	-
CC(C)(C)NC(=O)C(c1ccccc1)N(C(=O)CNC(=O)c1cccs1)c1cccnc1 (configuration not stated)	-	-	-	-	-
CN(Cc1ccccc1)C(=S)NC(=O)c1ccc(-c2ccccc2)cc1	-	-	-	-	-
O=C(c1ccc(S(=O)(=O)Nc2ccccc2)cc1)N1CCCCCCC1	-	-	-	-	-
O=C(Nc1nnc(SCc2ccc(F)cc2)s1)c1ccccn1	-	63	-	-	-
CCOC(=O)c1ccc(NC(=S)NN)cc1	-	70	-	-	-
O=C(/C=C/c1ccccc1)NC(NC(=S)Nc1ccc(Cl)cc1)C(Cl)(Cl)Cl (configuration not stated)	-	63	-	-	-
CCCOc1ccc(-c2nc(OC)c3ccccc3n2)cc1	-	56	-	-	-
O=C(NCc1cccnc1)c1cc(S(=O)(=O)N2CCCC2)c(Cl)cc1Cl	-	-	-	-	-
O=S(=O)(c1ccc(Cl)s1)N1CCN(Cc2ccccc2)CC1	-	-	-	-	-
Cc1cc(C)nc(N/N=C/c2ccccc2OCc2ccc(Br)cc2)n1	-	-	-	-	-
COc1ccccc1CNCCS(=O)(=O)NN1CCOCC1	-	.	-	.	-
N#Cc1ccccc1CN1C(=O)S/C(=C/c2cccn2-c2ccc(C(=O)O)cc2)C1=O	-	56.5	-	-	-
CCOC(=O)c1sc2nccc(N(C)C)c2c1N=CNOCc1c(F)cccc1Cl	-	51.9	-	-	-
CCOC(=O)c1cccc(N2C(N)=NC(N)=NC2(C)C)c1	-	91	-	-	-
O=C(Nc1nc(-c2ccc(-c3ccccc3)cc2)cs1)C1CCCO1 (configuration not stated)	-	64	-	-	-
SMILES	tim10-1 inh	SKKanGAS inh	tim23-1 inh	NALP3 yeast inh	TIM10 inh
COc1ccc(C2=CC(c3ccco3)n3ncnc3N2)cc1 (configuration not stated)	-	.	-	-	-
O=C1CSc2ccc(C(=O)Nc3cccc(S(=O)(=O)Nc4ccc(Br)cc4)c3)cc2N1	-	73	-	-	-
CCN(c1ccccc1)S(=O)(=O)c1ccc(C(=O)Nc2nnc(-c3ccco3)o2)cc1	-	63.0	-	-	-
O=C1NC[C@@H](Cc2cccc3ccccc23)N(CCCCC2CCCCC2)C1=O	-	82	-	-	-
Cc1nc2sccn2c(=O)c1S(=O)(=O)N1CCN(c2ccc(F)cc2)CC1	-	-	-	-	-
O=C(Nc1nc(-c2ccccn2)cs1)c1cccc(-n2cnnn2)c1	-	53	-	-	-
C=C1CCC2C(C)(C)[C@@H](O)CC[C@@]2(C)[C@@H]1COc1ccc2ccc(=O)oc2c1 (some centres not stated)	-	52	-	-	-
N#Cc1ccc(COC(=O)C2CC(=O)N(CCc3ccccc3)C2)cc1 (configuration not stated)	-	.	-	-	-
O=C(COc1ccc(Cl)cc1Cl)Nc1ccc(C(=O)Nc2ccccc2C(=O)O)cc1	-	62	-	-	-
Cc1[nH]n(-c2ccccc2)c(=O)c1/C=C1/C=c2ccccc2=N1	.	-	.	.	.
Oc1nc(Nc2ccc(Cl)cc2Cl)sc1/C=C1\C=Nc2ccccc21	-	115	-	-	-
CN(C)C(C)(C)/C=C/C(O)(c1ccccc1)c1ccccc1	-	-	-	-	-
CCCCOc1ccccc1C(=O)NNC(=S)NC(=O)c1ccccc1[N+](=O)[O-]	-	77	-	-	-
CCn1c(NC(=O)/C=C/c2ccc(F)cc2)nc2ccccc21	-	62	-	-	-
COc1cccc(-n2cnnn2)c1	-	-	-	-	-
O=C(Nc1cc(-c2ccccc2)[nH]n1)c1ccc(Cl)cc1	-	75	-	-	-
CCOC(=O)c1c(NC(=O)COC(=O)c2cnccn2)sc(C)c1C	-	.	-	-	-
Cc1ccccc1OCCCCc1c(C)n[nH]c1C	-	95	-	-	-
N#Cc1c(Nc2ccccc2)sc(C(=O)c2ccccc2)c1N	-	-	-	-	-
O=[N+]([O-])c1ccc(O)c(/C=N/NC2=NS(=O)(=O)c3ccccc32)c1	-	59	-	-	-
COc1cccc(N2C(N)=NC(N)=NC2(C)C)c1	-	95	-	-	-
O=C(CNc1ccc2ccccc2c1)N/N=C/c1ccc(C(=O)O)cc1	-	-	-	-	-
CC(/C=C/c1ccccc1)=N/NC(=O)c1cccc(Br)c1	-	87	-	-	-
Cc1ccccc1NS(=O)(=O)c1ccc2c(c1)oc(=O)n2C	-	-	-	-	-
O=C(O)c1cn(C2CC2)c2cc(N3CCN(S(=O)(=O)c4ccc5c(c4)OCCO5)CC3)c(F)cc2c1=O	-	121	-	-	-
SMILES	tim10-1 inh	SKKanGAS inh	tim23-1 inh	NALP3 yeast inh	TIM10 inh
CNC(=O)c1[nH]cnc1C(=O)N[C@@H](Cc1ccccc1)C(=O)OC(C)(C)C	-	-	-	-	-
c1ccc(-c2nc(C3CCCCC3)c3sccc3n2)cc1	-	84	-	-	-
O=C(Nc1ccc2nc3n(c(=O)c2c1)CCCC3)c1cncc(Br)c1	-	-	-	-	-
Cc1cc(C)n2nc(SCC(=O)NC(=O)c3ccc(OC(F)F)cc3)nc2n1	-	.	-	-	-
O=C(Cc1ccccc1)NCCS(=O)(=O)N1CCN(c2ccccc2)CC1	-	53.8	-	-	-
Cc1ccc(OCC(=O)NCCCNC(=O)c2ccccn2)cc1C	-	-	-	-	-
COc1ccccc1C(=O)Nc1ccc(C(=O)Nc2ccccc2C(=O)O)cc1	-	50	-	-	-
N=C1/C(=C\c2ccc(OC(=O)c3ccccc3Cl)cc2)C(=O)N=C2SC(N3CCOCC3)=NN12	-	53	-	-	-
CC1CN(S(=O)(=O)c2ccc(C(=O)OCc3ccc(C#N)cc3)cc2)CC(C)O1 (configuration not stated)	-	.	-	-	-
C[C@H](CO)N1C[C@H](C)[C@@H](CN(C)C(=O)Nc2ccc(C(F)(F)F)cc2)Oc2c(NS(=O)(=O)c3cn(C)cn3)cccc2C1=O	-	.	-	-	-
CCCCCCCCCCCC(=O)c1c(O)cccc1O	-	103	-	-	-
COc1cc(/C=C(\C#N)c2ccccn2)cc(OC)c1O	-	-	-	-	-
